Reference: the supplement of paper PMC10849652
Of roughly 8,800 targets only a part is listed; those with a hit were picked by preference. About 0.5% of all pairs of compound and target were hits.

Key:
Assay in all cases: log2 fold change, soluble protein after heating vs DMSO (PISA); higher = thermal stabilisation; K562 lysate, 10 uM; active = over 0.2 and 3.5 SD of the protein, either way, in both replicates (recomputed)
vemurafenib = compound: CCCS(=O)(=O)Nc1ccc(F)c(C(=O)c2c[nH]c3ncc(-c4ccc(Cl)cc4)cc23)c1F [vemurafenib]
Outline: (§1)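 Log-two fold change in thermal stability relative to solvent controls is reported from duplicates. For each sample, crude K562 extract from dounce-homogenised pellets in PBS pH 7.4 with 1 mM MgCl2, at 1 mg/mL protein, was treated with 10 μM compound for 30 min. Aliquots heated for 3 min across 48°C-58°C were pooled, brought to 0.5% NP-40 at 4°C and cleared at 21,000xg for 90 min. The supernatant was quantified by TMTpro 16plex LC-MS/MS with channel sums equalised.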

[1] = compound: CCCS(=O)(=O)Nc1ccc(F)c(C(=O)c2c[nH]c3ncc(Cl)cc23)c1F
Outline: as §1

barasertib = compound: CCN(CCCOc1ccc2c(Nc3cc(CC(=O)Nc4cccc(F)c4)[nH]n3)ncnc2c1)CCOP(=O)(O)O [barasertib]
Outline: as §1

[2] = compound: CC[C@@H]1C(=O)N(C)c2cnc(Nc3ccc(C(=O)NC4CCN(C)CC4)cc3OC)nc2N1C1CCCC1
Outline: as §1

volasertib = compound: CC[C@@H]1C(=O)N(C)c2cnc(Nc3ccc(C(=O)N[C@H]4CC[C@H](N5CCN(CC6CC6)CC5)CC4)cc3OC)nc2N1C(C)C [volasertib]
Outline: as §1

[3] = compound: CCn1c(C(=O)N(C2CC2)C2CC2)cc2c3c(ncn3C)c(Nc3cc(C)n(C)n3)nc21
Outline: as §1

[4] = compound: CCn1cc(-c2ccnc3[nH]c(-c4cccc(CN(C)C)c4)cc23)c(-c2ccc(NC(=O)N(C)C)cc2)n1
Outline: as §1

[5] = compound: CN1CCC(CNc2ccc3ncc(-c4cccc(OC(F)(F)F)c4)n3n2)CC1
Outline: as §1

alvocidib = compound: CN1CC[C@H](c2c(O)cc(O)c3c(=O)cc(-c4ccccc4Cl)oc23)[C@H](O)C1 [alvocidib]
Outline: as §1

Tubastatin A = compound: CN1CCc2c(c3ccccc3n2Cc2ccc(C(=O)NO)cc2)C1 [Tubastatin A]
Outline: as §1

[6] = compound: CNC(=O)C1=CC=CC=C1NC2=NC(=NC=C2Cl)NC3=C(C=C(C=C3)N4CCOCC4)OC
Outline: as §1

defactinib = compound: CNC(=O)c1ccc(Nc2ncc(C(F)(F)F)c(NCc3nccnc3N(C)S(C)(=O)=O)n2)cc1 [defactinib]
Outline: as §1

encorafenib = compound: COC(=O)N[C@@H](C)CNc1nccc(-c2cn(C(C)C)nc2-c2cc(Cl)cc(NS(C)(=O)=O)c2F)n1 [encorafenib]
Outline: as §1

[7] = compound: COC(=O)[C@H](CCSC)NC(=O)C1=C(C=C(C=C1)NC[C@H](CS)N)C2=CC=CC=C2
Outline: as §1

alisertib = compound: COc1cc(Nc2ncc3c(n2)-c2ccc(Cl)cc2C(c2c(F)cccc2OC)=NC3)ccc1C(=O)O [alisertib]
Outline: as §1

[8] = compound: COc1cc2nc(-c3cc(F)ccc3O)nc(N[C@@H]3CNC[C@H]3C(C)(C)O)c2cc1OC
Outline: as §1

gefitinib = compound: COc1cc2ncnc(Nc3ccc(F)c(Cl)c3)c2cc1OCCCN1CCOCC1 [gefitinib]
Outline: as §1

saracatinib = compound: CN1CCN(CCOc2cc(OC3CCOCC3)c3c(Nc4c(Cl)ccc5c4OCO5)ncnc3c2)CC1 [saracatinib]
Outline: as §1

sotrastaurin = compound: CN1CCN(c2nc(C3=C(c4c[nH]c5ccccc45)C(=O)NC3=O)c3ccccc3n2)CC1 [sotrastaurin]
Outline: as §1

[9] = compound: CNc1nc(-c2ccc3c(N)n[nH]c3c2)cc(N2C[C@@H](C(=O)NC3CCCCC3)CC[C@H]2C)n1
Outline: as §1

Measured: log2 fold change

BTRC (UniProt Q9Y297)
Sequence of UniProt Q9Y297 (Q9Y297 whole entry, looked up): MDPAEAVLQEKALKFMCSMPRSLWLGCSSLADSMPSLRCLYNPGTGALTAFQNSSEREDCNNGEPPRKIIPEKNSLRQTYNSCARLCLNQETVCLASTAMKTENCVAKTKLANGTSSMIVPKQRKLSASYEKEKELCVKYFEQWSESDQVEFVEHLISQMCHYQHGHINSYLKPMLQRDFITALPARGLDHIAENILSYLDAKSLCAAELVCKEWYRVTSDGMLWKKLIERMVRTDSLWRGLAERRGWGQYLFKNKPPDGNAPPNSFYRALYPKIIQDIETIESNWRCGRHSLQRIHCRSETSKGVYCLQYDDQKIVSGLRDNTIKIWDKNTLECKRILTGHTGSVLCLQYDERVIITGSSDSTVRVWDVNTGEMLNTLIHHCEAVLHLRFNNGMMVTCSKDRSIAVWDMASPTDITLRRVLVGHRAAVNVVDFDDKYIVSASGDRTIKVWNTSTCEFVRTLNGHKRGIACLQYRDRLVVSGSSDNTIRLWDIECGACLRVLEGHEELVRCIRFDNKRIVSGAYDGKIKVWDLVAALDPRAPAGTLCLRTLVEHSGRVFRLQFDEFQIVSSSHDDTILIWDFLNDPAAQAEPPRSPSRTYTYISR
inactive: vemurafenib -0.002 | [1] 0.023 | barasertib 0.052 | [2] 0.076 | volasertib -0.041 | [3] -0.088 | [4] 0.073 | [5] 0.067 | alvocidib -0.05 | Tubastatin A -0.019 | [6] -0.049 | defactinib -0.018 | encorafenib 0.035 | [7] 0.172 | alisertib -0.022 | [8] 0.096 | gefitinib -0.058

CDK5RAP2 (UniProt Q96SN8)
inactive: vemurafenib -0.023 | [1] -0.186 | barasertib 0.071 | [2] 0.029 | volasertib -0.3 | [3] 0.001 | [4] 0.016 | [5] -0.067 | saracatinib 0.027 | sotrastaurin -0.008 | alvocidib 0.018 | Tubastatin A -0.15 | [6] 0.009 | defactinib 0.037 | [9] -0.007 | encorafenib 0.045 | [7] 0.012 | alisertib -0.007 | [8] -0.144 | gefitinib -0.021

CAPNS1 (UniProt U3KPR7)
inactive: [1] -0.125 | barasertib 0.424 | volasertib -0.01 | alisertib -0.069 | [8] 0.024 | gefitinib 0.165

ATG10 (UniProt Q9H0Y0)
inactive: vemurafenib 0.026 | barasertib 0.092 | [2] 0.016 | [3] 0.012 | [4] -0.021 | [5] 0.01 | saracatinib -0.021 | sotrastaurin 0.038 | alvocidib 0.106 | Tubastatin A -0.035 | [6] 0.01 | defactinib -0.037 | [9] -0.022 | encorafenib 0.024 | [7] 0.025 | alisertib 0.032 | gefitinib 0.04

CDCA8 (UniProt Q53HL2)
Sequence of UniProt Q53HL2 (Q53HL2 whole entry, looked up): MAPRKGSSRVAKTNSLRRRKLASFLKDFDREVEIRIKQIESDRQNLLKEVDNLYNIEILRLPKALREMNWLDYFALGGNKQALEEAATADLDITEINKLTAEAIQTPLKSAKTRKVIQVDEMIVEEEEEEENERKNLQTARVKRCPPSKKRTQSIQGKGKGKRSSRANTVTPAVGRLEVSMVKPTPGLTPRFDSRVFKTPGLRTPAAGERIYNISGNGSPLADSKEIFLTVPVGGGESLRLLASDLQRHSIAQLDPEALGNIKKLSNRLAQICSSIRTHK
inactive: vemurafenib 0.025 | barasertib 0.106 | [2] 0.051 | [5] -0.034 | saracatinib 0.171 | alvocidib 0.091 | [6] 0.054 | defactinib 0.144 | [9] -0.061 | encorafenib 0.003 | [7] -0.044 | alisertib 0.034 | gefitinib 0.04
active: [4] 0.677

CDC14A isoform 2 (UniProt Q9UNH5)
inactive: [1] -0.271 | volasertib 0.085 | [3] 0.101 | sotrastaurin 0.058 | Tubastatin A 0.272 | alisertib 0.075 | [8] 0.019 | gefitinib 0.078

C8orf88 (UniProt P0DMB2)
inactive: barasertib -0.053 | [3] 0.027 | [4] 0.084 | [5] 0.011 | saracatinib 0.051 | sotrastaurin -0.015 | alvocidib 0.072 | Tubastatin A -0.064 | [6] 0.07 | [9] -0.015

B3GALT6 (UniProt Q96L58)
inactive: barasertib 0.002 | [3] 0.115 | saracatinib -0.172 | sotrastaurin 0.067 | Tubastatin A 0.051 | [6] -0.025 | [9] 0.059

BICRA (UniProt Q9NZM4)
active: [9] 0.884
inactive: [1] 0.055 | barasertib 0.165 | volasertib 0.036 | [3] -0.233 | [4] -0.133 | [5] -0.048 | saracatinib 0.02 | sotrastaurin 0 | alvocidib -0.113 | Tubastatin A 0.335 | [6] 0.101 | [8] 0.132

CHD9 (UniProt Q3L8U1)
inactive: vemurafenib -0.028 | [3] -0.139 | [5] -0.122 | saracatinib 0.114 | sotrastaurin 0.17 | alvocidib 0.027 | Tubastatin A 0.055 | [6] -0.064 | defactinib -0.147 | [9] -0.137 | alisertib -0.369 | gefitinib 0.111
active: [4] 1.88

BMT2 (UniProt Q1RMZ1)
inactive: [4] 0.004 | [5] 0.096 | alvocidib -0.004 | alisertib 0.025 | gefitinib -0.27

CHD4, A0A2R8Y521
inactive: [1] -0.315 | [2] -0.053 | volasertib 0.103 | [3] -0.342 | saracatinib 0.149 | Tubastatin A -0.117 | [9] 0.155 | encorafenib 0.046 | [7] -0.086 | alisertib 0.133 | [8] -0.454 | gefitinib 0.167

CDK11A (UniProt Q9UQ88)
inactive: [1] -0.019 | barasertib 0.029 | volasertib -0.135 | [3] 0.047 | [4] 0.127 | [5] -0.099 | saracatinib -0.069 | sotrastaurin -0.026 | alvocidib 0.077 | Tubastatin A -0.172 | [6] -0.011 | [9] 0.023 | alisertib -0.023 | [8] -0.037 | gefitinib 0

C6orf120 (UniProt Q7Z4R8)
inactive: [1] -0.127 | barasertib 0.096 | volasertib 0.051 | [4] -0.005 | [5] 0.049 | saracatinib 0.004 | alvocidib 0.096 | [6] 0.031 | [9] 0.066 | [8] -0.026

CAD (UniProt H7BZB3)
inactive: vemurafenib -0.063 | [2] 0.144 | [4] -0.02 | [5] -0.027 | alvocidib 0.005 | [6] 0.28 | defactinib 0.036 | encorafenib 0.113 | [7] 0.059

C15orf39 (UniProt Q6ZRI6)
inactive: barasertib -0.012 | [2] -0.047 | [3] -0.008 | [4] 0.08 | [5] 0.132 | saracatinib 0.025 | sotrastaurin 0.042 | alvocidib -0.04 | Tubastatin A -0.188 | [6] -0.031 | [9] 0.089 | encorafenib 0.047 | [7] 0.059 | alisertib 0.036 | gefitinib -0.067

CDAN1 (UniProt H3BPZ6)
inactive: sotrastaurin 0.175

ATPSCKMT (UniProt Q6P4H8)
Sequence of UniProt Q6P4H8 (Q6P4H8 whole entry, looked up): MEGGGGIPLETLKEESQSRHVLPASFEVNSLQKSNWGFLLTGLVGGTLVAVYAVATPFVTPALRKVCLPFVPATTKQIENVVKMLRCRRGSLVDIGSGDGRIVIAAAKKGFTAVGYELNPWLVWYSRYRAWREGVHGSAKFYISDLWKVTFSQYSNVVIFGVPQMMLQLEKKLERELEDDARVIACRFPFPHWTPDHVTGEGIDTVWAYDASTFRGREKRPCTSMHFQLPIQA
active: Tubastatin A -0.368
inactive: barasertib -0.019 | [2] 0.171 | [3] 0.077 | saracatinib 0.053 | sotrastaurin -0.007 | [9] -0.027 | encorafenib -0.176 | [7] 0.17

CEP128 (UniProt Q6ZU80)
active: [4] -1.27
inactive: vemurafenib -0.025 | barasertib 0.124 | [2] -0.132 | [3] 0.375 | [5] 0.369 | saracatinib 0.07 | alvocidib -0.294 | Tubastatin A 0.565 | defactinib -0.052 | [9] -0.037 | encorafenib 0.064 | [7] 0.031

BBS7 (UniProt Q8IWZ6)
Sequence of UniProt Q8IWZ6 (Q8IWZ6 whole entry, looked up): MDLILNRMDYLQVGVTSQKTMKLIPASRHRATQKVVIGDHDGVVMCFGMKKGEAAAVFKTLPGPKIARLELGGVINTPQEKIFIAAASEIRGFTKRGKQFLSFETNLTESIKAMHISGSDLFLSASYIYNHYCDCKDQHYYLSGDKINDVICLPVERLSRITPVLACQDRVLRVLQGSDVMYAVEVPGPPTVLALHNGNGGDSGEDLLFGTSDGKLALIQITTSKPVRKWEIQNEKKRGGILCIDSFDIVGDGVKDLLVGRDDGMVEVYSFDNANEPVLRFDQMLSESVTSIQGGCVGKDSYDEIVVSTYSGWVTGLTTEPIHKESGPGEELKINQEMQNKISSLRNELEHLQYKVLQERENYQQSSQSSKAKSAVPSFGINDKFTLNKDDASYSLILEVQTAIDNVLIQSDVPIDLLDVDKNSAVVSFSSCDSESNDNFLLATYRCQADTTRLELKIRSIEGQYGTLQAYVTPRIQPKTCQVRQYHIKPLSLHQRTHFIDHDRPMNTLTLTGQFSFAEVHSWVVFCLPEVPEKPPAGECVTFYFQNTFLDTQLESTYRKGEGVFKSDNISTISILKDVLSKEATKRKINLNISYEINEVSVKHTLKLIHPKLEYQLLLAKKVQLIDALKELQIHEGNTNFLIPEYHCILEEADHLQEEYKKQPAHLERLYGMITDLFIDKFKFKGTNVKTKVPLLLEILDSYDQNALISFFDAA
inactive: vemurafenib 0.375 | [2] -0.082 | [3] 0.026 | [4] -0.255 | [5] 0.067 | saracatinib 0.217 | sotrastaurin 0.044 | alvocidib 0.027 | Tubastatin A -0.123 | [6] -0.028 | defactinib -0.212 | [9] -0.042 | encorafenib 0.024 | [7] 0.091 | alisertib 0.123 | gefitinib -0.016

CCND3 (UniProt P30281)
Sequence of UniProt P30281 (P30281 whole entry, looked up): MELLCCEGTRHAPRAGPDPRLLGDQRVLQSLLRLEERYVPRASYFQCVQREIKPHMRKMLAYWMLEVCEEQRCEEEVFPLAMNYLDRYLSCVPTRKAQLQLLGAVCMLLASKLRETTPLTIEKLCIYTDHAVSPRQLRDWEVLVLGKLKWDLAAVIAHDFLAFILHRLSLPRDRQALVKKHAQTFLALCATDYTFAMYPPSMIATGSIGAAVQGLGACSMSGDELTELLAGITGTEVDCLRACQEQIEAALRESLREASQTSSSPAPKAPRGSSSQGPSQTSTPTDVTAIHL
inactive: barasertib 0.014 | [2] -0.056 | [3] -0.112 | [4] -0.116 | [5] 0.075 | saracatinib 0.086 | sotrastaurin 0.016 | alvocidib 0.144 | Tubastatin A -0.001 | [6] 0.024 | [9] 0.037 | encorafenib 0.081 | [7] -0.128 | alisertib 0.073 | gefitinib 0.201

ATE1 (UniProt O95260)
inactive: [1] 0.061 | barasertib -0.051 | volasertib 0.002 | [4] 0.082 | [5] 0.003 | sotrastaurin 0.021 | alvocidib -0.024 | [8] 0.044

CENPV (UniProt Q7Z7K6)
Sequence of UniProt Q7Z7K6 (Q7Z7K6 whole entry, looked up): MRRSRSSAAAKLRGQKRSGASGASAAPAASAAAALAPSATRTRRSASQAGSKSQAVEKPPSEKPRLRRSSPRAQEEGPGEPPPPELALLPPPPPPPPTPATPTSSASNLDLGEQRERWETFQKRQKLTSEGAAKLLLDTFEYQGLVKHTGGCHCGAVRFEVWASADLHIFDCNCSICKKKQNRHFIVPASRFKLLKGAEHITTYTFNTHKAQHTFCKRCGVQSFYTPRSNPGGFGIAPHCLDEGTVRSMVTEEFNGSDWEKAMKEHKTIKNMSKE
inactive: vemurafenib -0.104 | barasertib 0 | [2] -0.033 | [3] 0.19 | [4] 0.264 | [5] -0.004 | sotrastaurin 0.007 | alvocidib -0.15 | Tubastatin A -0.458 | defactinib 0.117 | encorafenib 0.323 | [7] -0.045 | alisertib -0.205 | gefitinib 0.789

CASC1 (UniProt Q6TDU7)
inactive: barasertib 1.04 | [3] -0.217 | [4] 0.034 | [5] 0.006 | alvocidib -0.023 | Tubastatin A 0.317

CEP295 isoform 3 (UniProt Q9C0D2)
Sequence of UniProt Q9C0D2 (Q9C0D2 whole entry, looked up): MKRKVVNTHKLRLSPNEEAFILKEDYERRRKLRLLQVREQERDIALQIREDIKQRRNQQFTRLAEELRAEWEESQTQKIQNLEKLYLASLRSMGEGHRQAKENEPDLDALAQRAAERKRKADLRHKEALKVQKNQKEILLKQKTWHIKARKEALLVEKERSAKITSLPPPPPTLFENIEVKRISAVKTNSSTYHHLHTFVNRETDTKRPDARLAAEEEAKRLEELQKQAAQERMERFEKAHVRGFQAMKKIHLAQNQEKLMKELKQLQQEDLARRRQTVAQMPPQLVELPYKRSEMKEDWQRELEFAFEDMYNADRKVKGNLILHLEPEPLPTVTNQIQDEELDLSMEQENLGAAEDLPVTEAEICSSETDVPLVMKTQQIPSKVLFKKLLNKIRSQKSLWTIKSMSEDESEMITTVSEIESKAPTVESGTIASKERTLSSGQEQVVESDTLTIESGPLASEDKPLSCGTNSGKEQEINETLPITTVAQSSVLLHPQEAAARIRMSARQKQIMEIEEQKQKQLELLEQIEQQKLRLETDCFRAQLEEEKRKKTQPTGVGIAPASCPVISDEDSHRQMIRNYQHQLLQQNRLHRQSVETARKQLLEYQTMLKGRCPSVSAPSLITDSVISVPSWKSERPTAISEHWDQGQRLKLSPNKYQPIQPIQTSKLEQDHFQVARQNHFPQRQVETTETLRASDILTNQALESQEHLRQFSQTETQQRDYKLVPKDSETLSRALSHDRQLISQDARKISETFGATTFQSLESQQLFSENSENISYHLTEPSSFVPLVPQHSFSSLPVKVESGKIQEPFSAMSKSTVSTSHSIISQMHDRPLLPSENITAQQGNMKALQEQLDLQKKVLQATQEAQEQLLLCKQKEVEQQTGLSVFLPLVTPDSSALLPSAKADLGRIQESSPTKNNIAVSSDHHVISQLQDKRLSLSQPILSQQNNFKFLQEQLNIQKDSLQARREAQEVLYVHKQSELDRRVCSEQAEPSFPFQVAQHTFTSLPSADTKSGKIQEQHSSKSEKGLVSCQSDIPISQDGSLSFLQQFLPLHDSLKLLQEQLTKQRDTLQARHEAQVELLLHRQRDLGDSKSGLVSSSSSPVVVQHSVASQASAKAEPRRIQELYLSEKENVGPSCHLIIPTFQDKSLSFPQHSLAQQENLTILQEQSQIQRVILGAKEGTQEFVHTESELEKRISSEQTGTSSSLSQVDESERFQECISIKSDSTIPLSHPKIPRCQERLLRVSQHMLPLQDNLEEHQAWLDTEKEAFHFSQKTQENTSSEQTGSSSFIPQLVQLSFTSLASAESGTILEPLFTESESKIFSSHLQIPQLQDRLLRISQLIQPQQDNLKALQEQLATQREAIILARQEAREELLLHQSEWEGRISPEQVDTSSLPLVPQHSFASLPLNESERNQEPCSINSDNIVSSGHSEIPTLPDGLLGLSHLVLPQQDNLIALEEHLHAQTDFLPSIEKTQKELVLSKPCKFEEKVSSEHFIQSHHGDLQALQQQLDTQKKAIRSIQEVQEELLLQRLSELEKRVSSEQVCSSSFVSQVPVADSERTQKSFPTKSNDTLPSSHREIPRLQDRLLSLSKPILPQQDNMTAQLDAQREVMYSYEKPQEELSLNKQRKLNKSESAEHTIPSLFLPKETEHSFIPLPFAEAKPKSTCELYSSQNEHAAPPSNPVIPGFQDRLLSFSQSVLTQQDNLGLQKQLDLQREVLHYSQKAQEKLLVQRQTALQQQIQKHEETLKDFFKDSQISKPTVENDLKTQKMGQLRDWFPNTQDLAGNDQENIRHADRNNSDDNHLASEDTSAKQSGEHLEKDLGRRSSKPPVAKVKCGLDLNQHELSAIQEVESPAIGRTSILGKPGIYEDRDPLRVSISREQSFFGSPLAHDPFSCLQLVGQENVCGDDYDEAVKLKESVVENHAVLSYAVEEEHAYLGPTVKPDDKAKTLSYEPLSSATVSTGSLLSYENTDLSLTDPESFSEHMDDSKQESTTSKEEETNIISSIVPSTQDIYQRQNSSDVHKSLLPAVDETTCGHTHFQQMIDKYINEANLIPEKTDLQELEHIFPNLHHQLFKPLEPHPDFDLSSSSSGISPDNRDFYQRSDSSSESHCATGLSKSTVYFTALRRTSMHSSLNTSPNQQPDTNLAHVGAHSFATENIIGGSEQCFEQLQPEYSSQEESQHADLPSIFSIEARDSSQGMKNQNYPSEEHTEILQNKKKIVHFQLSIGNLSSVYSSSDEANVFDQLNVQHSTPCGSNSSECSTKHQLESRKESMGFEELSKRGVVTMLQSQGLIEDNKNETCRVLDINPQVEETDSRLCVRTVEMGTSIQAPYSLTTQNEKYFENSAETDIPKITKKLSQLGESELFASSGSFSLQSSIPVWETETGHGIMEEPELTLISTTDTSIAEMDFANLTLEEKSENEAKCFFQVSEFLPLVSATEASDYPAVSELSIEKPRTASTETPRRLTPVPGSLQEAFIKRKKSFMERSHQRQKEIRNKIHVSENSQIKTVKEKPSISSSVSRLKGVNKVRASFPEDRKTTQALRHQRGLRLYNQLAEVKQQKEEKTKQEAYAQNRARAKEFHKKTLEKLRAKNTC
inactive: [1] -0.058 | barasertib -0.039 | [2] 0.052 | volasertib 0.043 | [3] -0.028 | [4] -0.387 | [5] 0.001 | sotrastaurin 0.005 | alvocidib -0.039 | Tubastatin A -0.099 | [6] -0.029 | encorafenib -0.154 | [7] 0.149 | alisertib 0.018 | [8] -0.016 | gefitinib -0.041
